PubChem BioAssay (EPA / NIEHS)
Calls of active or inactive are those of the source. How the source made its calls: active means hit-call score of the fitted dose curve at least 0.9, where 1 is the maximum; inactive means score below 0.9.

What was measured:
[1] = molecular target: Bile acid receptor (Homo sapiens) (UniProt Q96RI1); assay: ATG_IR1_CIS: Attagene CIS-FACTORIAL HepG2 Assay for human Nuclear Receptor Subfamily 1 Group H Member 4 (NR1H4), IR1 submotif (AID 2282946); settings: IR1 reporter transcription, actives raise or lower the signal
Method in brief: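 HepG2 cells transiently transfected with multiplexed cis-element reporter units read endogenous transcription factor activity. After 24 h compound exposure, reporter mRNA was quantified by RT-PCR, fluorescent labelling, HpaI digestion and capillary electrophoresis; bidirectional fitting versus DMSO baseline.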

[2] = ATG_GRE_CIS: Attagene CIS-FACTORIAL HepG2 Assay for human Glucocorticoid Response Elements (GRE) (AID 2282947); settings: HepG2 GRE cis-reporter, Attagene multiplex mRNA; actives raise or lower the signal
Method in brief: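 Multiplexed cis-reporter mRNA induction, HepG2, 24 h post-dose. RT-PCR, FAM-labelled, HpaI-digested amplicons by CE. Bidirectional fit vs DMSO.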

[3] = ATG_ISRE_CIS: Attagene CIS-FACTORIAL HepG2 Assay for human Interferon Regulatory Factor 1 (IRF1) binding to an Interferon-Stimulated Response Element (ISRE) (AID 2282948); settings: HepG2 ISRE cis-reporter (Attagene), mRNA transcription readout; actives raise or lower the signal
Method in brief: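 Read-out: fluorescent RT-PCR products resolved by capillary electrophoresis, reporting endogenous transcription factor activity via ISRE-driven reporter mRNA in transfected HepG2 cells dosed for 24 h; gain or loss fitted relative to DMSO.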

[4] = ATG_M_32_CIS: Attagene CIS-FACTORIAL HepG2 Assay for M32 Transcription Factor (Internal Marker) (AID 2282949); settings: HepG2 Attagene cis-factorial M32 reporter, mRNA; actives raise or lower the signal;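 further: background control marker of the multiplexed CIS panel rather than a real target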
Method in brief: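 Using DMSO as baseline, bidirectional curve fits were applied to reporter mRNA signals. These came from transiently transfected HepG2 cells exposed for 24 h, with RNA analysed by RT-PCR, FAM primer extension, HpaI digestion and CE.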

[5] = ATG_M_06_CIS: Attagene CIS-FACTORIAL HepG2 Assay for M06 Transcription Factor (Internal Marker) (AID 2282950); settings: HepG2 Attagene CIS-FACTORIAL M06 internal marker reporter; actives raise or lower the signal
Method in brief: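 One of many multiplexed endpoints: HepG2 reporter mRNA after 24 h dosing, detected by RT-PCR and capillary electrophoresis fluorescence; gain or loss of signal analysed against DMSO.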

[6] = molecular target: Hypoxia-inducible factor 1-alpha (Homo sapiens) (UniProt Q16665); assay: ATG_HIF1a_CIS: Attagene CIS-FACTORIAL HepG2 Assay for human Hypoxia Inducible Factor 1 (HIF1A) (AID 2282951); settings: HepG2 Attagene cis-factorial HIF1a reporter transcription; actives raise or lower the signal
Method in brief: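 Dosed 24 h, transfected HepG2 cells yielded total RNA whose reporter transcripts were RT-PCR-amplified and sized by capillary electrophoresis using fluorescent labelling; DMSO defined baseline, with gain and loss of signal both fitted.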

[7] = molecular target: Hepatocyte nuclear factor 6 (Homo sapiens) (UniProt Q9UBC0); assay: ATG_HNF6_CIS: Attagene CIS-FACTORIAL HepG2 Assay for human Hepatocyte Nuclear Factor 6 (HNF6) (AID 2282952); settings: HepG2 Attagene cis-factorial HNF6 reporter transcription; actives raise or lower the signal
Method in brief: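 Using cis-element reporters in HepG2 liver cells, the assay tracks endogenous factor-driven transcription 24 h post-dosing. Signal comes from 6-FAM-labelled, HpaI-digested RT-PCR fragments, with gain or loss scored against DMSO.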

[8] = ATG_MRE_CIS: Attagene CIS-FACTORIAL HepG2 Assay for human Metal Responsive Element (MRE) (AID 2282954); settings: HepG2 MRE cis-reporter transcription, Attagene multiplex; actives raise or lower the signal
Method in brief: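 Multiplexed cis-reporter assay in human HepG2 liver cells, 24 h incubation with test chemical. Reporter transcripts measured by RT-PCR and capillary electrophoresis; values from bidirectional curve fitting versus DMSO.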

[9] = ATG_PBREM_CIS: Attagene CIS-FACTORIAL HepG2 Assay for human Phenobarbital-responsive Enhancer Module (PBREM) (AID 2282955); settings: HepG2 PBREM cis-reporter, Attagene multiplexed transcription; actives raise or lower the signal
Method in brief: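 Transfected liver-derived HepG2 cells exposed 24 h; PBREM reporter transcript quantified via RT-PCR and capillary electrophoresis, with activity in either direction referenced to DMSO.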

[10] = molecular target: Paired box protein Pax-6 (Homo sapiens) (UniProt P26367); assay: ATG_Pax6_CIS: Attagene CIS-FACTORIAL HepG2 Assay for human Paired Box 6 (PAX6) (AID 2282956); settings: HepG2 CIS-FACTORIAL PAX6 reporter transcription, RNA readout; actives raise or lower the signal
Method in brief: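 Readout: reporter transcript fluorescence after RT-PCR and capillary electrophoresis. Cells: HepG2, transiently transfected with cis-regulated MRTUs. Exposure 24 h. Gain or loss of signal fitted bidirectionally relative to DMSO.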

[11] = ATG_PXRE_CIS: Attagene CIS-FACTORIAL HepG2 Assay for human Pregnane X Receptor Element (PXRE) (AID 2282957); settings: HepG2 Attagene CIS-FACTORIAL PXRE reporter, mRNA; actives raise or lower the signal
Method in brief: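 Using HepG2 transfected with multiple reporter transcription units, endogenous factor-driven transcription was scored as reporter mRNA after 24 h exposure.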

[12] = ATG_PPRE_CIS: Attagene CIS-FACTORIAL HepG2 Assay for human Peroxisome Proliferator-activated Response Element (PPRE) (AID 2282958); settings: HepG2 PPRE cis-element reporter, Attagene transcription factor profiling; actives raise or lower the signal
Method in brief: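 Measured endpoint: PPRE-controlled reporter mRNA, detected by RT-PCR and capillary electrophoresis fluorescence, from transiently transfected HepG2 cells 24 h after dosing. Curves fitted in both directions using DMSO baseline.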

[13] = ATG_RORE_CIS: Attagene CIS-FACTORIAL HepG2 Assay for human RAR-related Orphan Receptor Element (RORE) (AID 2282959); settings: HepG2 Attagene cis-factorial RORE reporter, mRNA; actives raise or lower the signal
Method in brief: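 Transiently transfected HepG2 reporter cells were treated 24 h. Reporter transcripts were detected by RT-PCR and capillary electrophoresis, with bidirectional fitting against DMSO.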

[14] = ATG_Sox_CIS: Attagene CIS-FACTORIAL HepG2 Assay for human SRY-box transcription factor (SOX) (AID 2282960); settings: HepG2 Attagene cis-factorial SOX reporter, mRNA; actives raise or lower the signal
Method in brief: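 Gain- or loss-of-signal endpoint, fitted bidirectionally with DMSO as negative control. Based on reporter mRNA from transfected HepG2 cells harvested 24 h post-treatment and quantified via RT-PCR and capillary electrophoresis.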

[15] = molecular target: Transcription factor Sp1 (Homo sapiens) (UniProt P08047); assay: ATG_Sp1_CIS: Attagene CIS-FACTORIAL HepG2 Assay for human Specificity Protein 1 (Sp1) (AID 2282961); settings: HepG2 Sp1 cis-reporter transcription, actives raise or lower the signal
Method in brief: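 Endpoint reflects endogenous Sp1 transcriptional activity, not an exogenous fusion protein: HepG2 cells with transfected cis-regulated reporters, 24 h dosing, RT-PCR/capillary electrophoresis mRNA read-out, DMSO-normalised bidirectional fit.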

[16] = ATG_SREBP_CIS: Attagene CIS-FACTORIAL HepG2 Assay for human Sterol Regulatory Element Binding (SREBP) (AID 2282962); settings: HepG2 Attagene cis-factorial SREBP reporter, mRNA; actives raise or lower the signal
Method in brief: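 Readout: fluorescent reporter-transcript peaks resolved by capillary electrophoresis after RT-PCR. Cells were human HepG2 carrying transfected cis-promoter reporter constructs, dosed for 24 h. Gain or loss of signal was fitted against DMSO controls.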

[17] = molecular target: Signal transducer and activator of transcription 3 (Homo sapiens) (UniProt P40763); assay: ATG_STAT3_CIS: Attagene CIS-FACTORIAL HepG2 Assay for human Signal Transducer and Activator of Transcription 3 (STAT3) (AID 2282963); settings: HepG2, Attagene cis-factorial STAT3 reporter transcription; actives raise or lower the signal
Method in brief: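 Cis-factorial format: endogenous transcription factors in HepG2 drive transfected reporter units. After 24 h treatment, reporter RNA was reverse-transcribed, amplified, FAM-labelled and HpaI-digested before CE analysis; activity scored in both directions against DMSO.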

[18] = ATG_TA_CIS: Attagene CIS-FACTORIAL HepG2 Assay for human TA Basal Promoter (AID 2282964); settings: HepG2 Attagene CIS-factorial TA basal promoter reporter; actives raise or lower the signal
Method in brief: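 Transient MRTU transfection of HepG2 preceded 24 h compound exposure. Reporter mRNA levels were then read by RT-PCR with capillary electrophoresis, and this background-control endpoint was fitted bidirectionally to DMSO.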

[19] = ATG_TCF_b_cat_CIS: Attagene CIS-FACTORIAL HepG2 Assay for human T-Cell-Factor with beta-catenin (TCF/b-cat) (AID 2282965); settings: HepG2 TCF/beta-catenin cis-reporter transcription, actives raise or lower the signal
Method in brief: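 Endogenous transcription factor activity is captured through cis-promoter reporter constructs transiently introduced into human HepG2 liver cells. Induced reporter mRNA is measured after 24 h and fitted bidirectionally relative to DMSO.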

[20] = molecular target: Heat shock factor protein 1 (Homo sapiens) (UniProt Q00613); assay: ATG_HSE_CIS: Attagene CIS-FACTORIAL HepG2 Assay for human Heat Shock Transcription Factor 1 (HSE) (AID 2282953); settings: HepG2 HSE cis-reporter, Attagene RNA transcription; actives raise or lower the signal
Method in brief: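 Using HepG2 with transfected cis-driven reporter constructs, compound effects on endogenous factor activity are scored as reporter mRNA change at 24 h. Detection: RT-PCR, HpaI digestion, capillary electrophoresis; bidirectional fitting to DMSO.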

Measured: AC50

Heat shock factor protein 1 (Homo sapiens), sequence (Q00613 whole entry, looked up): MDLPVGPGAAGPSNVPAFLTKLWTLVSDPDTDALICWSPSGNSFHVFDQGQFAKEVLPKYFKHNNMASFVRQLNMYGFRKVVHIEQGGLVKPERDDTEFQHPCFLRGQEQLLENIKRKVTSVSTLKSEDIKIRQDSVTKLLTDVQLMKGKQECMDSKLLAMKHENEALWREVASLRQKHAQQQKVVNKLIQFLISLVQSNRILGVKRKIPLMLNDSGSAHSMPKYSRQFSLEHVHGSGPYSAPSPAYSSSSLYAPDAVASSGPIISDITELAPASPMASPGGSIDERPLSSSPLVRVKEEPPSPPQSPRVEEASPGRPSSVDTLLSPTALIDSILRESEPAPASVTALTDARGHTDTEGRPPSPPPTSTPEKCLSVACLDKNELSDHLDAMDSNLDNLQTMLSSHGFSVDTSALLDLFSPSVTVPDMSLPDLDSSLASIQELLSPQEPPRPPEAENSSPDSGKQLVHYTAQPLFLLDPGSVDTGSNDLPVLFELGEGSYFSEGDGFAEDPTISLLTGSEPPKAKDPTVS
Signal transducer and activator of transcription 3 (Homo sapiens), sequence (P40763 whole entry, looked up): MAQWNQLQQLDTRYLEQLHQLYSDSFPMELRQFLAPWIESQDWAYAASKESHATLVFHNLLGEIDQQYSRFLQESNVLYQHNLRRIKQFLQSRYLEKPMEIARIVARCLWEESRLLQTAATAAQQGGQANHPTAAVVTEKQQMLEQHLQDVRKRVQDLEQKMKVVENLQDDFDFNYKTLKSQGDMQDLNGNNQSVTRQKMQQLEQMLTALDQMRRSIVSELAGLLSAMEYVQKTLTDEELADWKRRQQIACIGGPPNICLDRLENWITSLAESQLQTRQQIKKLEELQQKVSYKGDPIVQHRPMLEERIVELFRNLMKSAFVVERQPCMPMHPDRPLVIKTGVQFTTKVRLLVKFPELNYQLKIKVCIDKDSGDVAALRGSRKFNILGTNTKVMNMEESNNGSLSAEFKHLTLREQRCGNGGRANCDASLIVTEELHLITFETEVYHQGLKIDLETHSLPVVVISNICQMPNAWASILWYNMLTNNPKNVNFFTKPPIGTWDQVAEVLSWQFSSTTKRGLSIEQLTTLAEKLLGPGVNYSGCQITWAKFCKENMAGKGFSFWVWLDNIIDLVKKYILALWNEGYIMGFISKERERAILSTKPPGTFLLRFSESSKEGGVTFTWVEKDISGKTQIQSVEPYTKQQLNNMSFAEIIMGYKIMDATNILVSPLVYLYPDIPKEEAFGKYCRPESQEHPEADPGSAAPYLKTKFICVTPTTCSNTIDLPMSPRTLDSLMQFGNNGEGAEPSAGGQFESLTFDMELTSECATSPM
Hepatocyte nuclear factor 6 (Homo sapiens), sequence (Q9UBC0 whole entry, looked up, the tested form may be a part): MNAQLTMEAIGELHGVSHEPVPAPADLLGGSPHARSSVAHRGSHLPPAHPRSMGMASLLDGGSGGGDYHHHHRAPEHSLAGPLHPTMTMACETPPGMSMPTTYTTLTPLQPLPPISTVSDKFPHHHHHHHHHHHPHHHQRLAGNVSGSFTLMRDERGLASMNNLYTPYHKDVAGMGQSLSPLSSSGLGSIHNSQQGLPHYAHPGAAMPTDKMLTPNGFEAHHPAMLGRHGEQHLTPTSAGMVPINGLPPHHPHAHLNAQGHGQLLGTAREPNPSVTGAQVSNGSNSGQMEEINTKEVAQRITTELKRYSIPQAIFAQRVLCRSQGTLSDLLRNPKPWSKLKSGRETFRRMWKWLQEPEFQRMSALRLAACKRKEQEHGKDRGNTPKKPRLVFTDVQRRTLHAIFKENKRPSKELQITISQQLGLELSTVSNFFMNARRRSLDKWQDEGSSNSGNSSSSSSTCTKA
Paired box protein Pax-6 (Homo sapiens), sequence (P26367 whole entry, looked up): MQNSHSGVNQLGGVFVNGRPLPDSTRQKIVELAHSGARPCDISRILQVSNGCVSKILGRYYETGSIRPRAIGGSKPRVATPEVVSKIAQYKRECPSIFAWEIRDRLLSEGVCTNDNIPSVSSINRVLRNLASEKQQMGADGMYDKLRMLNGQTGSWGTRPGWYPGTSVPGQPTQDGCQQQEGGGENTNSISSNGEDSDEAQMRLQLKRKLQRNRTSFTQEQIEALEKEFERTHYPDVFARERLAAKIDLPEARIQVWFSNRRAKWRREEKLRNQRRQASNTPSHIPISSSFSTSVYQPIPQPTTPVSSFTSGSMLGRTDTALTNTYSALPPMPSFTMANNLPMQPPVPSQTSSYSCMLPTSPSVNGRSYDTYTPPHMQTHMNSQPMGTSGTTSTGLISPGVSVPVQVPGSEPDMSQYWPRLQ
Hypoxia-inducible factor 1-alpha (Homo sapiens), sequence (Q16665 whole entry, looked up): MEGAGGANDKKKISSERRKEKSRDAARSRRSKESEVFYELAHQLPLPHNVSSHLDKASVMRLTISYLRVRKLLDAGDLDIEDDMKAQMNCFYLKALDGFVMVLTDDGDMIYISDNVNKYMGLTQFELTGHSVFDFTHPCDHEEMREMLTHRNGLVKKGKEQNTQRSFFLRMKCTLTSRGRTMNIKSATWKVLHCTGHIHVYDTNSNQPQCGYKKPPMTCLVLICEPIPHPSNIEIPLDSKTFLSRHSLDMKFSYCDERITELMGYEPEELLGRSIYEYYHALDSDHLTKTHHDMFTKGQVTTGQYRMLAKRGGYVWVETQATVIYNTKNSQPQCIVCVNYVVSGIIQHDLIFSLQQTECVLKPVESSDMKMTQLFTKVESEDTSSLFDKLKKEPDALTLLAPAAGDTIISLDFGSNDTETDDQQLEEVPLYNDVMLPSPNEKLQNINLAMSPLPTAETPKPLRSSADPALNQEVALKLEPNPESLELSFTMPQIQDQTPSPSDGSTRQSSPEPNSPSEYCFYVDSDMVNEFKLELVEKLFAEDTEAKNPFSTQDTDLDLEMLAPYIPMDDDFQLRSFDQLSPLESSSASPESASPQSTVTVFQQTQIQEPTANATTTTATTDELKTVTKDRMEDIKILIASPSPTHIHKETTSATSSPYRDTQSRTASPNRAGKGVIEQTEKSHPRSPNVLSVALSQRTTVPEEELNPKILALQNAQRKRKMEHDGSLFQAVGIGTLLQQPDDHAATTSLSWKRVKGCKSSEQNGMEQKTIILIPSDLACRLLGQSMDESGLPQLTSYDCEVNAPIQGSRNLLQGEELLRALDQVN
Transcription factor Sp1 (Homo sapiens), sequence (P08047 whole entry, looked up, the tested form may be a part): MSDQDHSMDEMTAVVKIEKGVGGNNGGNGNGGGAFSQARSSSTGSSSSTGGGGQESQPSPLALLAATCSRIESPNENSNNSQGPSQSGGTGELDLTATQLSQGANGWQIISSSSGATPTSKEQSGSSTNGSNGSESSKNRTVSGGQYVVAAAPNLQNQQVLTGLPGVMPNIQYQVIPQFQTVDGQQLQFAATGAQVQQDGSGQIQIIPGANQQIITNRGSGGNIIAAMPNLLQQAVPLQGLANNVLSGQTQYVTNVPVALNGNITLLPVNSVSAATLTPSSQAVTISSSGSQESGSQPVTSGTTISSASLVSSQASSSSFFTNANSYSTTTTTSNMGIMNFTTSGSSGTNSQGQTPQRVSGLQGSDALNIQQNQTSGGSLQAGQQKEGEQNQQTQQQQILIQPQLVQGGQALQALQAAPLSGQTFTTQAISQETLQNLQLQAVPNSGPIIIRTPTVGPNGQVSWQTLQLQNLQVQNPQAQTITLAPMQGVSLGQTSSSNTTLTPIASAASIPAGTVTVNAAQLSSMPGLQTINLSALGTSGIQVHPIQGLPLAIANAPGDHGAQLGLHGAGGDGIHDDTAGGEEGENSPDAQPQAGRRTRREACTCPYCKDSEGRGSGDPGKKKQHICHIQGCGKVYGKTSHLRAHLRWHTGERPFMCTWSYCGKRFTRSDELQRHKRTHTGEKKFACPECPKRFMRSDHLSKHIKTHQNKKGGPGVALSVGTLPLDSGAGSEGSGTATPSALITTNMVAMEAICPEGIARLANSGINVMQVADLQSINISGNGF
Bile acid receptor (Homo sapiens), sequence (Q96RI1 whole entry, looked up): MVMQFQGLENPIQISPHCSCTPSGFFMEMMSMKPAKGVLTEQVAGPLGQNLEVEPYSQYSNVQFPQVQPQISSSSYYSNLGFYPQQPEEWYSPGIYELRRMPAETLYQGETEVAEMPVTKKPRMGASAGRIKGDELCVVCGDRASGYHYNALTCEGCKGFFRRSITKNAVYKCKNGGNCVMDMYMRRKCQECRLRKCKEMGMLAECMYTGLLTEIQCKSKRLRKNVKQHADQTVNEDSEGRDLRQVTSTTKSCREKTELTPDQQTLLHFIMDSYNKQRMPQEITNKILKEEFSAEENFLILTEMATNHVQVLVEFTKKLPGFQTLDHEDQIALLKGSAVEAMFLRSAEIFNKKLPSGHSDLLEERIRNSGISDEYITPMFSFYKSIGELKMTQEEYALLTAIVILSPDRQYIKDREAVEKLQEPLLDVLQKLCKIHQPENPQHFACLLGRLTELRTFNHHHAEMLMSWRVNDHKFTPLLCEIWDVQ

Cc1cccc(C)c1C
not listed: [20]
inactive: all other assays above

Clc1ccc(Cl)c(Cl)c1Cl
not listed: [17]
inactive: all other assays above

C[Si](O[Si](C)(C)C)O[Si](C)(C)C
active: [11] 13.4 µM
inactive: all other assays above

Cc1ccc2sc3cccc(C)c3c2c1
active: [6] 52.9 µM
not listed: [11]
inactive: all other assays above

CSc1nnc(C(C)(C)C)c(=O)[nH]1
not listed: [16] | [19]
inactive: all other assays above

C=CC(=O)OCCn1c(=O)n(CCOC(=O)C=C)c(=O)n(CCOC(=O)C=C)c1=O
inactive: [4] | [5] | [7] | [9] | [11] | [12] | [13] | [14] | [16]
active: [1] 24.4 µM | [2] 33.4 µM | [3] 13 µM | [6] 16.8 µM | [20] 54.2 µM | [8] 9.48 µM | [10] 15.7 µM | [15] 8.63 µM | [17] 27 µM | [19] 9.02 µM

CC(CCO)CCc1ccccc1 (stereo unspecified)
active: [11] 41.1 µM
not listed: [9] | [13]
inactive: all other assays above

CC(C)c1ccc(C(C)C)cc1
active: [6] 100 µM | [16] 152 µM
not listed: [12] | [18]
inactive: all other assays above

COc1c(Cl)c(Cl)c(Cl)c(Cl)c1Cl
active: [11] 26.2 µM
not listed: [12]
inactive: all other assays above

CCCCC/C=C/C=C/C=O
active: [1] 144 µM | [6] 100 µM | [10] 100 µM | [11] 26.6 µM
not listed: [4] | [20]
inactive: all other assays above

CCc1c(C)cc(N)c(CC)c1N
active: [11] 64.5 µM
not listed: [4] | [6] | [18] | [19]
inactive: all other assays above

CC(C)(Oc1ccc(CCNC(=O)c2ccc(Cl)cc2)cc1)C(=O)O
active: [11] 25.6 µM
not listed: [6] | [12] | [19]
inactive: all other assays above

OCc1cccnc1
not listed: [6] | [12]
inactive: all other assays above

CCC(C(=O)NC(N)=O)c1ccccc1 (stereo unspecified)
not listed: [6] | [7] | [9]
inactive: all other assays above

CC(C)=CCC[C@H](C)CC=O
active: [11] 45.3 µM
not listed: [6] | [9] | [12] | [20]
inactive: all other assays above
